The compounds below were run against Solute carrier family 2, facilitated glucose transporter member 1 (Homo sapiens) (UniProt P11166) (assay: ST_JUDE_LEISH: Cytotoxicity at 2uM final concentration against transgenic Leishmania Mexicana promastigotes LmGLUT1 that are glucose transport deficient and complemented with the human glucose transporter GLUT1. Activity is measured by DNA content using SYBR green in vitro).
Type: functional

Chain of Solute carrier family 2, facilitated glucose transporter member 1 (Homo sapiens) (P11166 whole entry): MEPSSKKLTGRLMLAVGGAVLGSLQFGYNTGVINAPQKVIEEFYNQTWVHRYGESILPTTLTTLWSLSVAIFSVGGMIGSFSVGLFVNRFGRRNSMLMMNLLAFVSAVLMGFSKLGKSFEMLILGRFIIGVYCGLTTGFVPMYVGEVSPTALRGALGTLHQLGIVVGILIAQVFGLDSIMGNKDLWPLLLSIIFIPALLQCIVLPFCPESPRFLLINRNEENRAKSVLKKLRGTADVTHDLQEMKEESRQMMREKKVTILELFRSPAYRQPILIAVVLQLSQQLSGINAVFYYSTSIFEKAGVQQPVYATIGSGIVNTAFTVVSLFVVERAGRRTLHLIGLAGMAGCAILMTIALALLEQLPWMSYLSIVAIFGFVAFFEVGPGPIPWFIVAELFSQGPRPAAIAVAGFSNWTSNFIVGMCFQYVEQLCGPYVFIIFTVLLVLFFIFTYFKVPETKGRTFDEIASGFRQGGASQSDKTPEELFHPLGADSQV

Row | Structure (SMILES) | inhibition [%]
1 | O=C(NCc1ccccc1)NC1CCN(c2ccnc3cc(Cl)ccc23)C1 (stereo not given) | -2.48
2 | CCOc1cc(C)c(C2CCN(CCCCNC(=O)c3ccc(NC(=O)c4ccc(Cl)cc4)cc3)CC2)cc1C | -0.49
3 | O=S(=O)(c1ccccc1OC(F)(F)F)C1CC2CCC(C1)N2S(=O)(=O)c1cccc(C(F)(F)F)c1 (stereo not given) | 0.7
4 | COc1ccc2nc(Nc3nc4cnccc4[nH]3)sc2c1 | 4.17
5 | O=c1cc(NCCCNCc2ccc(C(F)(F)F)cc2F)[nH]c2ccccc12 | 2.19
6 | CCCN1CCC(c2c[nH]c3ccc(NC(=O)Nc4cccc(Cl)c4Cl)cc23)CC1 | 3.84
7 | COc1ccc(-c2ccc(NC(=O)c3cccc(F)c3)cc2)cc1CN1CCCN(C)CC1 | 4.26
8 | Nc1nc(N)c2c(ccc3c2ccn3Cc2cccc(F)c2)n1 | 102
9 | CC(=O)Nc1cccc(Nc2nccc(-c3c(-c4cccc(NC(=O)c5c(F)cccc5F)c4)nn4ncccc34)n2)c1 | 6.99
10 | Cc1ccn2c(C(=O)N3CCN(c4cccc5c4nc(-c4ccoc4)n5Cc4ccccn4)CC3)c(C)nc2c1 | 2.33
11 | Cc1cc(N[C@@H](CC(C)C)C(=O)NCCOc2ccccc2)nc(NCCOc2ccccc2)n1 | 3.79
12 | O=C(N1CCN(c2ccnc3cc4c(cc23)N(Cc2ccccc2)CC4)CC1)C(F)(F)F | 2.23
13 | Cc1cc(NC(=O)c2ccco2)ccc1OC1CCN(Cc2ccc(F)cc2)CC1 | 4.89
14 | Cc1cc(=O)c(-c2ccc(Oc3ccc(C(F)(F)F)cc3)cc2)c(C)n1O | -1.23
15 | N=C(N)Nc1ccc(CCc2ccc(NC(=N)N)cc2)cc1 | 4.14
16 | Cc1cnc(C[S+]([O-])c2nc3cc(C(F)(F)F)ccc3[nH]2)cc1OCc1ccccc1 (stereo not given) | 3.56
17 | COc1ccc(C=NN=c2cc(C)[nH]c3ccccc23)c(OC)c1 | 54.4
18 | COc1ccc(NC(=O)c2ccc(-c3ccc(-c4cccnc4)cc3)c(C)c2)cc1OCCN(C)C | 1.47
19 | CN1CCC(N2CCN(CCOc3cc(NC(=O)/C=C/c4ccccc4Cl)ccc3Br)CC2)CC1 | 0.25
20 | Cc1cc(N[C@@H](CC(C)C)C(=O)NCc2cccc(F)c2)nc(Nc2ccccc2)n1 | 4.15

Row | Structure (SMILES) | inhibition [%]
21 | CCCCOC(=O)[C@H](CCC)NC(=O)c1ccc(NS(=O)(=O)c2ccc3nc(N)[nH]c(=O)c3c2)cc1 | 0.2
22 | N#Cc1ccc(N[C@@H](CC2CCCCC2)C(=O)NCc2cc(F)c(F)cc2F)c2ccccc12 | 13
23 | CCC(C)c1ccc(O)c(NC(=O)c2cncc(Br)c2)c1 (stereo not given) | -0.89
24 | CCCOc1cc(Cc2cnc(N)nc2N)cc(OC)c1OC | -1.05
25 | Nc1nccc2ccc(OC3CCCCC3)cc12 | 0.26
26 | CCOC(=O)c1ccc(N2CCCCC2)c(NC(=O)C(Cl)(Cl)Cl)c1 | -2.66
27 | Cc1ccc(O)cc1C[C@@H]1C(=O)CC[C@@]2(C)[C@H]1CC[C@]2(C)O | -1.27
28 | CCCC1N=C(N)N=C(N)N1c1ccc(CC)cc1 (stereo not given) | 1.98
29 | Cc1cc(F)ccc1C1CCN(CCCCNC(=O)c2ccc(NC(=O)c3ccc(Cl)cc3)cc2)CC1 | 1.66
30 | Oc1ccc(CCCNc2nc(NCc3cccc4ccccc34)nc(N3CCCNCC3)n2)cc1 | -0.67
31 | COc1ccc2[nH]c(C)cc(=NN=Cc3ccccc3F)c2c1 | -0.29
32 | Cc1cccc2nc(-c3cccc(-c4ccc(NC(=O)COC(C)C)cc4)c3)[nH]c12 | -3.18
33 | COc1ccc(NC(=O)/C=C/c2ccccc2Cl)cc1OCCN1CCC(NCc2ccccc2)CC1 | 3.15
34 | NC1=NC(Cc2ccccc2)N(c2ccc(Cl)cc2)C(N)=N1 (stereo not given) | 8.89
35 | Cc1cccc2nc(-c3cccc(-c4cccc(NC(=O)Nc5ccc(F)c(F)c5F)c4)c3)[nH]c12 | 1.75
36 | COc1cc2c(cc1O)[C@@H]1[C@H](O)[C@@H](O)C=C3CCN(C2)[C@H]31 | 4.04
37 | Cc1[nH]c(C)c(-c2ccc(-c3ccc(OC(F)(F)F)cc3)cc2)c(=O)c1Br | 2.4
38 | COc1ccc(-c2nonc2NC(=O)c2ccc(OC(C)C)cc2)cc1OC | 0.75
39 | Cc1ccc(-c2ccc3c(c2)C=C(C(=O)NCC2CCN(CC4CCN(C(=O)/C=C/c5ccc(Cl)c(Cl)c5)CC4)CC2)CCC3)cc1 | 1.1
40 | Cc1cccc(C)c1OC(=O)C(C)C(O)C1(Sc2ccccc2)CCN(C)CC1 (stereo not given) | 5.2

Each compound was assayed against Hexose transporter 1 (Plasmodium falciparum) (UniProt O97467) (assay: ST_JUDE_LEISH: Cytotoxicity at 2uM final concentration against transgenic Leishmania Mexicana promastigotes LmPfHT that are glucose transport deficient and complemented with the Plasmodium falciparum hexose transporter. Activity is measured by DNA content using SYBR green in vitro).
Type: functional

Row | Structure (SMILES) | inhibition [%]
41 | O=C(NCc1ccccc1)NC1CCN(c2ccnc3cc(Cl)ccc23)C1 (stereo not given) | 0.99
42 | CCOc1cc(C)c(C2CCN(CCCCNC(=O)c3ccc(NC(=O)c4ccc(Cl)cc4)cc3)CC2)cc1C | -0.72
43 | O=S(=O)(c1ccccc1OC(F)(F)F)C1CC2CCC(C1)N2S(=O)(=O)c1cccc(C(F)(F)F)c1 (stereo not given) | -0.63
44 | COc1ccc2nc(Nc3nc4cnccc4[nH]3)sc2c1 | 4.93
45 | O=c1cc(NCCCNCc2ccc(C(F)(F)F)cc2F)[nH]c2ccccc12 | 0.29
46 | CCCN1CCC(c2c[nH]c3ccc(NC(=O)Nc4cccc(Cl)c4Cl)cc23)CC1 | 2.45
47 | COc1ccc(-c2ccc(NC(=O)c3cccc(F)c3)cc2)cc1CN1CCCN(C)CC1 | 2.56
48 | Nc1nc(N)c2c(ccc3c2ccn3Cc2cccc(F)c2)n1 | 104
49 | CC(=O)Nc1cccc(Nc2nccc(-c3c(-c4cccc(NC(=O)c5c(F)cccc5F)c4)nn4ncccc34)n2)c1 | 11
50 | Cc1ccn2c(C(=O)N3CCN(c4cccc5c4nc(-c4ccoc4)n5Cc4ccccn4)CC3)c(C)nc2c1 | 1.01
51 | Cc1cc(N[C@@H](CC(C)C)C(=O)NCCOc2ccccc2)nc(NCCOc2ccccc2)n1 | 1.16
52 | O=C(N1CCN(c2ccnc3cc4c(cc23)N(Cc2ccccc2)CC4)CC1)C(F)(F)F | 3.24
53 | Cc1cc(NC(=O)c2ccco2)ccc1OC1CCN(Cc2ccc(F)cc2)CC1 | 3.02
54 | Cc1cc(=O)c(-c2ccc(Oc3ccc(C(F)(F)F)cc3)cc2)c(C)n1O | -2.25
55 | N=C(N)Nc1ccc(CCc2ccc(NC(=N)N)cc2)cc1 | 4.16
56 | Cc1cnc(C[S+]([O-])c2nc3cc(C(F)(F)F)ccc3[nH]2)cc1OCc1ccccc1 (stereo not given) | 4.95
57 | COc1ccc(C=NN=c2cc(C)[nH]c3ccccc23)c(OC)c1 | 66
58 | COc1ccc(NC(=O)c2ccc(-c3ccc(-c4cccnc4)cc3)c(C)c2)cc1OCCN(C)C | 1.09
59 | CN1CCC(N2CCN(CCOc3cc(NC(=O)/C=C/c4ccccc4Cl)ccc3Br)CC2)CC1 | 2.87
60 | Cc1cc(N[C@@H](CC(C)C)C(=O)NCc2cccc(F)c2)nc(Nc2ccccc2)n1 | 2.87

Row | Structure (SMILES) | inhibition [%]
61 | CCCCOC(=O)[C@H](CCC)NC(=O)c1ccc(NS(=O)(=O)c2ccc3nc(N)[nH]c(=O)c3c2)cc1 | -1.82
62 | N#Cc1ccc(N[C@@H](CC2CCCCC2)C(=O)NCc2cc(F)c(F)cc2F)c2ccccc12 | 14.1
63 | CCC(C)c1ccc(O)c(NC(=O)c2cncc(Br)c2)c1 (stereo not given) | 0.04
64 | CCCOc1cc(Cc2cnc(N)nc2N)cc(OC)c1OC | -1.9
65 | Nc1nccc2ccc(OC3CCCCC3)cc12 | 1.26
66 | CCOC(=O)c1ccc(N2CCCCC2)c(NC(=O)C(Cl)(Cl)Cl)c1 | -0.39
67 | Cc1ccc(O)cc1C[C@@H]1C(=O)CC[C@@]2(C)[C@H]1CC[C@]2(C)O | 1
68 | CCCC1N=C(N)N=C(N)N1c1ccc(CC)cc1 (stereo not given) | 0.44
69 | Cc1cc(F)ccc1C1CCN(CCCCNC(=O)c2ccc(NC(=O)c3ccc(Cl)cc3)cc2)CC1 | 0.36
70 | Oc1ccc(CCCNc2nc(NCc3cccc4ccccc34)nc(N3CCCNCC3)n2)cc1 | -0.2
71 | COc1ccc2[nH]c(C)cc(=NN=Cc3ccccc3F)c2c1 | 2.87
72 | Cc1cccc2nc(-c3cccc(-c4ccc(NC(=O)COC(C)C)cc4)c3)[nH]c12 | 0.45
73 | COc1ccc(NC(=O)/C=C/c2ccccc2Cl)cc1OCCN1CCC(NCc2ccccc2)CC1 | 2.49
74 | NC1=NC(Cc2ccccc2)N(c2ccc(Cl)cc2)C(N)=N1 (stereo not given) | 6.99
75 | Cc1cccc2nc(-c3cccc(-c4cccc(NC(=O)Nc5ccc(F)c(F)c5F)c4)c3)[nH]c12 | 2.51
76 | COc1cc2c(cc1O)[C@@H]1[C@H](O)[C@@H](O)C=C3CCN(C2)[C@H]31 | 3.79
77 | Cc1[nH]c(C)c(-c2ccc(-c3ccc(OC(F)(F)F)cc3)cc2)c(=O)c1Br | 4.25
78 | COc1ccc(-c2nonc2NC(=O)c2ccc(OC(C)C)cc2)cc1OC | 3.06
79 | Cc1ccc(-c2ccc3c(c2)C=C(C(=O)NCC2CCN(CC4CCN(C(=O)/C=C/c5ccc(Cl)c(Cl)c5)CC4)CC2)CCC3)cc1 | 0.59
80 | Cc1cccc(C)c1OC(=O)C(C)C(O)C1(Sc2ccccc2)CCN(C)CC1 (stereo not given) | 3.78

Reference: ChEMBL document CHEMBL3433997, “St. Jude Leishmania screening dataset” (2016)
